From PubChem
Sampled rows, rich in hits. Any-hit rate of the full collection: about 3.9%.
TROY NFkB inh = inhibitors of TROY-dependent NF-kB signaling; actives 0.98% (n = 360,000); Q293 LMP1-TROYcd NF-kB luciferase reporter, 4 h; inhibition, % at 10 µM;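 active means compounds whose plate-normalised and pattern-corrected inhibition of the luciferase reporter signal at the single screening dose is 50% or more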
TRAIL sens C8 = caspase-8 TRAIL sensitization | NB7+C8 cells + TRAIL, ATPlite viability luminescence | inhibition (viability loss, TRAIL sensitization), % at 10 µM | actives 1% (n = 360,000);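 active means compounds causing at least 50% loss of cell viability in the single-dose screen, relative to plate controls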
HSP90 refold inh = blocks HSP90-mediated luciferase refolding in reticulocyte lysate. Rabbit reticulocyte lysate, luciferase refolding luminescence, 3 h. inhibition, % at 5.6 µM. actives 0.91% (n = 290,000). AID 1789;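 active means inhibition above the screen-wide mean plus 3 SD, computed separately per campaign, cut at about 16% in these data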;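 further: 0% = DMSO wells and 100% = 60 µM geldanamycin wells; inhibitors lower the luminescence because luciferase stays unfolded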
aSyn UTR inh = MLPCN primary screen, SNCA 5' untranslated region; alpha-synuclein 5'UTR reporter, inhibitor activity; inhibition, % (tested at 7.5 µM); actives 0.82% (n = 300,000); AID 1813; in the data active means inhibition above about 60%;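 further: H4 neuroglioblastoma cells stably carrying SNCA 5'UTR luciferase fusion; 0% = DMSO wells and 100% = positive control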
TWEAK Fn14 block = inhibitors of TWEAK-Fn14 interaction signaling; inhibition, % at 10 µM; AID 1159606; TWEAK-stimulated Fn14 reporter cells, luciferase luminescence, 8 h; actives 2% (n = 360,000); in the data active means inhibition above about 50%
HIF-2a block = blocks HIF-2a reporter activity. actives 0.72% (n = 360,000). AID 624352. inhibition, % at 18.8 µM. 786-0 RCC cells HIF-2a reporter, luciferase luminescence, overnight;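 active means inhibition of the luminescence signal of 40% or more relative to plate controls, in a single-dose primary screen at 18.75 µM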
The depositor's hits bear a star; i = inactive; · = no result given.

SMILES | TROY NFkB inh | TRAIL sens C8 | HSP90 refold inh | aSyn UTR inh | TWEAK Fn14 block | HIF-2a block
CCOC(=O)c1nc2ccc(C)cc2c2c1C1CC(c3c(Cl)cccc31)N2C(=O)OCc1ccccc1 (configuration not stated) | 15 | -3 | · | · | 24 | 19
CSc1nc2cc(Oc3cccc(Cl)c3Cl)c(Cl)cc2[nH]1 | 56* | 2 | 1 | 43 | 23 | 9
Cc1ccccc1NC1=NC(=S)N(c2ccccc2)C12CCCCC2 | 62* | 1 | -5 | -2 | 10 | 28
COc1ccc(C(C(=O)NC2CCCC2)N(C(=O)c2snc(-c3ccc(F)cc3)c2N)c2ccc(OC)cc2)cc1 (configuration not stated) | -49 | -7 | 1 | 26 | -11 | -15
O=C(C/C=N/OCc1ccc(Cl)cc1)c1cnc(-c2ccccc2)s1 | 38 | -12 | -3 | 10 | 10 | -31
Cc1cccc(-n2ccnc2SCC(=O)Nc2cccc(S(=O)(=O)NC3=NCCC3)c2)c1C | 4 | 10 | · | · | 2 | 14
COc1ccc(S(=O)(=O)N2CCOCC2)cc1NC(=O)Cc1ccc(F)cc1 | -10 | 12 | · | · | 11 | 16
CCNC(=S)NNC(=O)c1cc(-c2cccc(C)c2)nc2ccccc12 | -30 | 61* | 2 | -116 | -36 | -223
COc1ccc(-c2cc(=O)oc3cc(O)ccc23)cc1 | 26 | 12 | -1 | 6 | 64* | -4
CC(Nc1cccc2ccccc12)C(=O)N/N=C/c1ccc([N+](=O)[O-])cc1 (configuration not stated) | 45 | 7 | 4 | -37 | 100* | 6
CC(C)(C)c1ccc(CC(=O)N2CCC2(C)C(=O)Nc2cnc3ccccc3c2)cc1 (configuration not stated) | 45 | 27 | · | · | 49 | 13
CCCc1nc2c3ccccc3ccn2c1Cc1ccccc1 | -27 | 6 | · | · | -29 | -222
COc1cccc(/C=N/Nc2ccc(C(=O)O)cc2)c1O | 84* | 56* | 95* | 113* | 103* | 95*
CCOC(=O)c1ccc(NC(=O)c2cccc(S(=O)(=O)N3c4ccccc4CC3C)c2)s1 (configuration not stated) | 9 | 29 | 0 | 83* | 54* | -2
O=C(NC1CCCC1)c1nc(-c2c(F)cccc2F)oc1-c1ccccc1 | · | 18 | · | · | · | -39
CC1(c2nnnn2-c2ccc3c(c2)OCCO3)CCC(=O)N1Cc1ccc(F)cc1 (configuration not stated) | 1 | 6 | · | · | 12 | 7
COc1ccc(NC(=O)C2CCCCC2)cc1S(=O)(=O)N1CCOCC1 | 4 | 8 | · | · | -20 | 10
COc1ccccc1CNS(=O)(=O)c1cc(CN2C(=O)c3cccnc3C2=O)ccc1OC | 7 | -15 | -1 | -11 | -2 | 11
CCc1nnc(NC(=O)c2ccc(F)c(S(=O)(=O)N3CCCCC3)c2)s1 | 8 | -4 | 4 | -7 | 16 | 8
C[C@@H]1CN([C@H](C)CO)C(=O)c2cc(Br)cnc2O[C@@H]1CN(C)C(=O)c1ccccc1 | -5 | -18 | · | · | 4 | -4
O=C(Nc1nnc(SCc2ccc(F)cc2)s1)c1ccccn1 | 33 | 37 | 0 | 63* | -16 | -92
Cc1ccc(-c2cc(C(=O)N3CCN(c4ncccn4)CC3)c3ccccc3n2)cc1 | -6 | 67* | 0 | -55 | 39 | -260
Cc1cn([C@H]2C[C@H](O)[C@@H](CNC(=O)CNC(=O)CN)O2)c(=O)[nH]c1=O | 5 | 11 | · | · | -4 | 6
CCNC(=S)N/N=C/c1ccc(C(=O)O)cc1 | -11 | -1 | -1 | -26 | 5 | 11
O=C(N/N=C/c1cn(-c2ccccc2)nc1-c1cc2ccccc2o1)c1ccncc1 | 28 | 45 | -2 | -15 | 70* | -270
SMILES | TROY NFkB inh | TRAIL sens C8 | HSP90 refold inh | aSyn UTR inh | TWEAK Fn14 block | HIF-2a block
COCCCNC(=O)/C=C1\Sc2ccccc2N(Cc2ccccc2F)C1=O | -29 | 19 | 2 | -94 | 103* | -122
Cc1ccc(C(=O)Nc2cccc(C(F)(F)F)c2)cc1NC(=O)c1c[nH]c2cc(C(F)(F)F)ccc2c1=O | -12 | 1 | · | · | -3 | -1
COc1ccc(C2(C(=O)Nc3ccccc3)CCOCC2)cc1 | 2 | 5 | 0 | -10 | 67* | 4
CC(=O)NC12CC3CC(C1)CC(C(=O)OCC(=O)c1ccc4c(c1)OCCO4)(C3)C2 | 54* | 5 | 4 | -134 | 58* | -205
O=C(c1ccc2c(c1)C(=O)N(CCCO)C2=O)c1ccc2c(c1)C(=O)N(CCCO)C2=O | 15 | 2 | 2 | · | 5 | 6
CC1(C(=O)NS(=O)(=O)c2ccc(F)cc2F)CCN1C(=O)CCc1ccc(Cl)cc1Cl (configuration not stated) | -17 | -3 | · | · | 7 | 6
CCn1c(N)nc2c1c(=O)n(C)c(=O)n2C | 2 | 12 | -1 | 9 | 12 | 8
CNc1ccc2ncc(-c3ccc(OC)c(OC)c3)n2n1 | 57* | -7 | · | · | 83* | 17
NC(=O)c1ncn([C@@H]2O[C@H](CNCc3c(OCc4ccccc4F)ccc4ccccc34)[C@@H](O)[C@H]2O)n1 | 0 | -6 | · | · | 7 | -7
C=CCc1ccc(OCCCCOc2ccc(C(=O)O)cc2)c(OC)c1 | -19 | 5 | -1 | 30 | -5 | -39
Cc1ccc(-c2nn3c(C)nnc3s2)cc1NC(=O)c1ccc(-c2ccc(Cl)cc2Cl)o1 | 26 | 60* | 2 | · | -34 | -1
COc1cc(OC)c(NC(=O)c2cc3ccccc3cc2O)cc1Cl | 57* | 44 | · | · | 94* | -190
COc1ccc(-n2ncc3c(N4CCN(Cc5ccccc5)CC4)ncnc32)cc1 | 61* | 38 | 2 | -115 | 81* | -215
CCN(CC)C(=S)Oc1ccc(Cl)cc1Cl | -3 | 8 | 0 | 19 | 97* | 4
Cc1nn(-c2ccccc2)c2sc(C(=O)O)cc12 | -10 | -7 | 3 | -5 | -2 | 11
OCCSc1nc(-c2ccccc2)nc2ccc(F)cc12 | -50 | 12 | 4 | -17 | 0 | -6
O=C(CCCN1C(=O)/C(=C/c2ccccc2Cl)SC1=S)NNC(=O)c1ccccc1 | 57* | 28 | 0 | 62* | 70* | 90*
CC1=C(C(=O)Nc2ccc(CC(=O)NCc3ccc(OC(C)C)cc3)cc2)SCCO1 | -13 | 56* | -5 | 56 | -25 | -193
CCCN1CCC(N2CCCC(C(=O)O)C2)CC1 (configuration not stated) | 41 | 7 | 6 | -15 | 61* | 37
CN(Cc1ccccc1)C(=O)c1ccc(Nc2nc(C(N)Cc3ccc(C(F)(F)F)cc3)cs2)nc1 (configuration not stated) | 27 | 93* | · | · | 28 | -5
COc1ccc(C(=O)O/N=C(\N)c2ccc(Br)cc2)cc1 | -30 | 70* | -2 | -174 | -11 | -160
O=C1Cc2c([nH]c3ccc(Br)cc23)-c2ccccc2N1 | 4 | 34 | · | · | 79* | i
Cc1ccc(S(=O)(=O)N(C)c2ccc(OCC(=O)Nc3nc4ccccc4s3)cc2)cc1 | 24 | 31 | 1 | 2 | 70* | -33
